# Measured values reported in the supplement of paper PMC7726561.
# Over roughly 1,400 sequences, “thermal melting temperature (Tm) of peptide-HLA complex” has its median near 60; the lowest 2% begin near 45. Only a selection was taken, and the lowest values are over-represented in it overall.
# Biological target: HLA-B*07:02
# Assay: thermal melting temperature (Tm) of peptide-HLA complex; higher = more thermostable pHLA complex
# Conditions: C1R-B*07:02
# 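Further: lysates heated 10 min at 37–73 °C, complexes pulled down with pan-HLA I antibody, peptide signal by DIA-MS relative to 37 °C, Tm where half the complex is unfolded.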
row,Sequence,thermal melting temperature [°C]
1,AVILRALSL,61.1
2,LPGISREAL,41.3
3,SPAEPSVYATL,62.8
4,RPAGPVAVGI,43.3
5,QPRDPSSTL,43.5
6,SPASRSISLL,57.1
7,SPGPSRPGL,56.1
8,GPIYPGHGM,59.2
9,RPLPGALGV,59
10,APAGLPRETL,58.1
11,VPMPLPTVL,62.6
12,LPKDQGITL,61.7
13,FPNIPGKSL,62
14,YPRAQLEVSAL,61.5
15,HPREPALGP,55.3
16,RPAEVGGMQL,59.1
17,LPRQPPMSL,66.1
18,APKSPSSEWL,51.9
19,VIRELSRAL,45.3

row,Sequence,thermal melting temperature [°C]
1,IFSEVPVQL,42.1
2,RPISVIGGVSL,62.3
3,LPNGRDTPAL,59.2
4,RPALPSTQQL,57.6
5,APAPPTTTTI,61
6,SPRDPVLTL,64.4
7,APAPRPSL,58.1
8,APSGGRLLSA,60.1
9,SPRVQFQSL,61.7
10,APRWLEEEAAL,62.7
11,KPHLPSVTYL,60.8
12,SPRFPAQYL,62.6
13,NPRLNILDTL,51.2
14,RPRPGNILLQL,55.6
15,IPIGGGTSV,41.6
16,VPNAGRGLV,58.5
17,SPASFLRSL,40.6
18,KPFDQTTISL,61.3
19,RPDYRNITF,61.7

row,Sequence,thermal melting temperature [°C]
1,RPIESPGGSVL,45.3
2,QPASFAVSL,62.8
3,IPSSHPVSL,56.2
4,LPSKPSSTL,58.1
5,APDKHHITPLL,43.7
6,SPASRSISL,61
7,NVKKVSLEL,44.3
8,HPREPLPPIQ,51.3
9,SPYPGLRLI,61.8
10,NPRNFSDNQL,53
11,GVRPFGVSL,57.4
12,LPRTVTQLV,45.6
13,FPHLREEIL,51.6
14,YPRMQVTVF,61.9
15,SPAFSTRVL,60.3
16,IPDHFRPPL,60.4
17,KPINVRVTTM,56
18,TPMPKDVRQSL,44.5
